Here are results for 37 compounds from PubChem BioAssay AID504697 (The Scripps Research Institute Molecular Screening Center, 2011).

Usually EC50 stands for the midpoint of the concentration-response curve.

Active and inactive are the calls of the source.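 How the source made its calls: active means EC50 at or below 10 µM; inactive means EC50 above 10 µM.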 A value given as a limit tells only on which side of the number the result lay.

This test in a line: fluorescence interference artefacts, compound only, dose response, artefact control for cardiac thin filament activator project, biochemical, no RTF in test wells (AID 504697).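 Further: emission near 535 nm under roughly 485 nm excitation as for IANBD.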 The following applies: compound-only fluorescence in RTF assay buffer with Ca2+ (no RTF in test wells), artifact counterscreen. (The purpose of a counterscreen is to sort out artefacts and off-target activity.)
`O=[n+]1c2c(n([O-])c3cc(F)c(N4CCCC4)cc31)CCC2`: the EC50 is 9.61 µM (active).

On to `COC(=O)c1sc(N2C(=O)C(O)=C(C(=O)c3ccc(C)o3)C2c2ccc(F)cc2)nc1C` (configuration not stated), for which the EC50 was > 71.4 µM (inactive).

For `CC(C(=O)c1ccc(Br)cc1)[n+]1cccc2ccccc21` (configuration not stated), the EC50 is > 71.5 µM (inactive).

For the compound `CCOC(=O)c1sc(-c2ccc(F)cc2)cc1NC(=O)Nc1ccccc1OC`, the EC50 was > 71.4 µM (inactive).

For `O=C(NC1CCCCC1)c1cc2nc3c(c(C(F)(F)F)n2n1)CCCC3`, the EC50 was > 71.5 µM (inactive).

Regarding `Cn1nc(-c2ccccc2)c(C(=O)Nc2ccc(C(F)(F)F)cc2)c1Cl`, the EC50 was > 71.5 µM (inactive).

Take `O=C(c1ccc(COc2ccccc2Br)o1)N1N=C(C(F)F)CC1(O)C(F)F` (configuration not stated): the EC50 is > 71.5 µM (inactive).

As for `CCCN1CCc2c(sc(NC(=S)NC(=O)c3ccccc3)c2C#N)C1`, the EC50 was > 71.5 µM (inactive).

As to `CC(=O)Nc1ccc2cc3ccc(NC(C)=O)cc3nc2c1`, the EC50 was > 71.5 µM (inactive).

With `COc1ccc(/C=C2/SC(c3ccc(C)cc3)=NC2=O)cc1OC`, the EC50 was 1.43 µM (active).

As to `O=C(Nc1ccc(Cl)cn1)C1COc2ccccc2O1` (configuration not stated), the EC50 is > 71.5 µM (inactive).

Take `S=C(Nc1cc(Cl)ccc1Oc1ccccc1)N1CCN(c2ccccn2)CC1`: the EC50 is > 71.4 µM (inactive).

As for `Cc1cc(/C=C2\SC(=S)N(Cc3ccco3)C2=O)c(C)n1-c1cccnc1`, the EC50 is 12 µM (inactive).

As to `COc1ccccc1C(=O)Oc1ccc2c(c1)O/C(=C\c1ccncc1)C2=O`, the EC50 is 30.9 µM (inactive).

In the case of `COc1cc(OC)c(C(=O)OC(C)C(=O)Nc2cccc(C(F)(F)F)c2)cc1OC` (configuration not stated), the EC50 was > 71.5 µM (inactive).

Consider `COc1ccccc1NS(=O)(=O)c1cc([N+](=O)[O-])ccc1N/N=C/c1c(C)[nH]c2ccccc12`, for which the EC50 is 9.25 µM (active).

As to `Cc1ccc(N=Nc2c(O)n(CN3CCOCC3)c3ccccc23)cc1`, the EC50 is > 71.5 µM (inactive).

For the compound `N=C1c2ccccc2CN1c1ccc(S(=O)(=O)N2CCCCC2)cc1`, the EC50 is > 71.5 µM (inactive).

With `COC(=O)C1=C(C)NC(=O)/C1=C\N(C)C`, the EC50 was > 71.5 µM (inactive).

As for `COc1ccc(C(=O)Nn2cnc3scc(-c4cccs4)c3c2=O)c(O)c1`, the EC50 is > 71.5 µM (inactive).

As to `CCOC(=O)/C(=C\c1c[nH]c2ccccc12)NC(C)=O`, the EC50 was > 71.4 µM (inactive).

Turning to `COc1ccc(C(=O)Nc2cc(C(C)=O)c(/C=C/N(C)C)oc2=O)cc1`, the EC50 is 29.5 µM (inactive).

For the compound `COc1ccc(C(=O)/C=C/c2cn(CC(O)CN3CCN(C)CC3)c3ccccc23)cc1OC` (configuration not stated), the EC50 was 25.7 µM (inactive).

With `Cc1cc(C)c2nc(NC(=O)C3CCCO3)sc2c1` (configuration not stated), the EC50 was > 71.5 µM (inactive).

For `Cc1ccc(NC(=O)COc2ccc(/C=N/NC(=O)CSCc3ccccc3)cc2)cc1`, the EC50 is > 71.5 µM (inactive).

For `C=CCN1C(=O)c2ccccc2NC1c1cc(Br)cs1` (configuration not stated), the EC50 was > 71.5 µM (inactive).

With `O=[N+]([O-])c1ccc(NN=Cc2cccc3ccccc23)nc1`, the EC50 is 62.7 µM (inactive).

For `O=C1c2ccsc2SCCN1Cc1ccc(F)cc1`, the EC50 was > 71.5 µM (inactive).

As to `COc1c(O)cccc1-c1nnn(CCC(=O)OCC(=O)c2ccccc2)n1`, the EC50 was > 71.5 µM (inactive).

Consider `CC(=O)N1CCc2c(sc(NC(=O)C3CCCN3S(=O)(=O)c3cccs3)c2C(N)=O)C1` (configuration not stated), for which the EC50 was 42.6 µM (inactive).

Regarding `O=C(N/N=C/c1sc2ccccc2c1O)c1ccccc1`, the EC50 was 17.9 µM (inactive).

Take `O=C(OCCN1C(=O)c2cccc3c(N4CCOCC4)ccc(c23)C1=O)c1ccc(Cl)cc1Cl`: the 50% effective concentration (EC50) is 2.52 µM (active).

Turning to `Cc1cccc(/C=N/NC(=O)C(C)Nc2cccc3ccccc23)n1` (configuration not stated), the EC50 is 26.9 µM (inactive).

For the compound `CCOC(=O)c1sc(N)c(C#N)c1COC(=O)CNC(=O)c1cc(OC)c(OC)c(OC)c1`, the EC50 is 49.3 µM (inactive).

As for `COc1ccc2nc(-c3ccccn3)[nH]c2c1`, the EC50 is > 71.5 µM (inactive).

`O=C(/C=C/c1nc2ccccc2s1)N1CCCCCC1`: the EC50 is > 71.5 µM (inactive).

`Cc1c(O)c2c3c(cccc3c1O)C(=O)N(c1ccccc1)C2=O`: the EC50 is 13.9 µM (inactive).
